Source: PubChem BioAssay (NCI)
Compounds without any hit were thinned out: in the full panel of roughly 83,000, 20% have a hit.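 Method: cells in 96-well plates; compound added at one concentration; 48 h incubation; percent growth measured; values under 10 scored active.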 Unmarked numbers belong to inactive results. Calls of active or inactive are those of the source.

What follows are compounds tested on NCI-H23 lung (assay: NCI-60 one-dose screen, 48 h (100 = growth as untreated, 0 = no growth, -100 = all killed)). Conditions: 10 µM unless noted.

**Q.** For O=C1NN(c2ccccc2)C(c2ccc(Cl)cc2)N2CCC[C@H]12 (stereo partly drawn), which growth is on record?
**A.** 90.7%

**Q.** For Nc1ccccc1NS(=O)(=O)c1ccc(Cl)cc1, which growth is on record?
**A.** 94.5%

**Q.** CCCCCCN1C(=O)CN=C1Nc1ccc2cc3ccc(NC4=NCC(=O)N4CCCCCC)cc3nc2c1 was tested. Which growth did it give?
**A.** 64.8%

**Q.** Which growth does the source give for Nc1n[nH]c2cccc(C#Cc3cccc(NC(=O)c4cc(N5CCOCC5)cc(C(F)(F)F)c4)c3)c12 here?
**A.** 45%

**Q.** Cc1cnc(SCc2ccc(Cl)cc2Cl)nc1Nc1ccc(Cl)c(Cl)c1 was tested. Which growth did it give?
**A.** 92.8%

Each compound was assayed on NCI-H226 lung in the same assay as above. Conditions: 10 µM unless noted.

**Q.** Which growth does the source give for COc1ccc(/C=C/C(=O)/C=C(/C=C/c2ccc(OC)c(OC)c2)OB(F)F)cc1OC here?
**A.** 57.1%

**Q.** How did the growth turn out when COc1cc(/C=C/C(=O)/C=C/c2cc3ccc(Cl)cc3[nH]c2=O)ccc1O was run?
**A.** 80.1%

**Q.** How did the growth turn out when CCCCn1c(=O)c(/C=C/C(=O)/C=C/c2cc3ccccc3n(CCCC)c2=O)cc2ccccc21 was run?
**A.** -22.8% (active)

**Q.** Which growth does the source give for COc1ccc(-c2nc(C#N)c(NCC(c3ccco3)N3CCCC3)o2)cc1 (stereo not drawn) here?
**A.** 101%

**Q.** For N#C/C(=C/c1ccc(O)c([N+](=O)[O-])c1)c1nc(-c2ccc([N+](=O)[O-])cc2)cs1, which growth is on record?
**A.** 52%

**Q.** For C=C1C(=O)O[C@H]2[C@H]1CC/C(COC(=O)CCCCC(=O)OC/C1=C/CC[C@@]3(C)O[C@H]3[C@H]3OC(=O)C(=C)[C@@H]3CC1)=C\CC[C@@]1(C)O[C@@H]21, which growth is on record?
**A.** 75.3%

**Q.** With CCOC(=O)c1c(C(F)(F)F)n([O-])c2ccc(Cl)cc2[n+]1=O as the compound, how does the growth read?
**A.** 3.03% (active)

**Q.** With COc1ccc(-c2nc(C#N)c(NCC(c3ccc(Cl)cc3)N3CCCCC3)o2)cc1 (stereo not drawn) as the compound, how does the growth read?
**A.** 96%

**Q.** How did the growth turn out when O=CN1N=C(c2ccc(Cl)cc2)CC1c1cccc(Nc2ccnc3cc(C(F)(F)F)ccc23)c1 (stereo not drawn) was run?
**A.** 61.9%

**Q.** With O=C(CCCCCCCCC(=O)Nc1cccc(C2=NCCN2)c1)Nc1cccc(C2=NCCN2)c1 as the compound, how does the growth read?
**A.** 101%

**Q.** With CCOC(=O)C1CCN(S(=O)(=O)/N=C2/NC(=O)NC2=C(Cl)Cl)CC1 as the compound, how does the growth read?
**A.** 118%

**Q.** S=c1ssnc1-c1cc2ccccc2o1 was tested. Which growth did it give?
**A.** 92.9%

**Q.** Which growth does the source give for NS(=O)(=O)c1ccc(C2C3=C(CCCC3=O)OC3=C2C(=O)c2ccccc2C3=O)cc1 (stereo not drawn) here?
**A.** -56.7% (active)

**Q.** C=C1C(=O)O[C@H]2[C@H]1CCC(/C=N/c1ncc(Br)cc1N)=C\CC[C@@]1(C)O[C@@H]21 was tested. Which growth did it give?
**A.** 51.9%

**Q.** C#Cc1ccccc1NC(=O)c1sc2nc3c(cc2c1N)CCCCC3 was tested. Which growth did it give?
**A.** 88.3%

**Q.** How did the growth turn out when NS(=O)(=O)c1ccc(-n2nc(-c3ccccc3)ccc2=O)cc1 was run?
**A.** 100%

**Q.** Which growth does the source give for COc1ccc(-c2nnc(N3CCN(C(=O)CN4CCN(c5ccc(OC)cc5)CC4)CC3)nc2-c2ccc(OC)cc2)cc1 here?
**A.** -81.4% (active)

**Q.** With N#Cc1ccc(Oc2ccc3ccc(=O)oc3c2)cc1 as the compound, how does the growth read?
**A.** 102%

**Q.** Which growth does the source give for CC1CCCN(CCCCCOc2ccc3oc4ccccc4c(=O)c3c2)C1 (stereo not drawn) here?
**A.** 104%

**Q.** CS(=O)(=O)O[C@@H]1C(=O)N(c2cc3c4ccccc4ccc3c3ccccc23)[C@H]1c1ccc(F)cn1 was tested. Which growth did it give?
**A.** 63.2%

**Q.** With C=C1C(=O)O[C@H]2[C@H]1CC/C(C=Nc1c(N)cc(F)cc1Br)=C\CC[C@@]1(C)O[C@@H]21 as the compound, how does the growth read?
**A.** 82.9%

**Q.** Cc1ccc(SC2c3ccc(C)cc3Oc3nc(N)c(C#N)c(N)c32)cc1 (stereo not drawn) was tested. Which growth did it give?
**A.** 92.8%

**Q.** How did the growth turn out when O=C(Nc1nccs1)c1noc2ccccc12 was run?
**A.** 92.7%

**Q.** For C=C(C)[C@@H]1CC[C@]2(C(=O)OCCCC[P+](c3ccccc3)(c3ccccc3)c3ccccc3)CC[C@]3(C)[C@H](CC[C@@H]4[C@@]5(C)CC[C@H](OC(=O)C(Cl)Cl)C(C)(C)[C@@H]5CC[C@]43C)[C@@H]12, which growth is on record?
**A.** -78.5% (active)

**Q.** Cc1cc2ccccc2c[n+]1CC(=O)c1ccc(-c2ccccc2)cc1 was tested. Which growth did it give?
**A.** 60.8%

**Q.** How did the growth turn out when O=C1Nc2ccc(Cl)cc2/C1=N/c1nc(-c2ccc(F)cc2)cs1 was run?
**A.** 75%

**Q.** Which growth does the source give for COc1cc(/C=N/Nc2nc(-c3ccc(F)cc3)c(C#N)c(N3CCOCC3)n2)ccc1O here?
**A.** 97.8%

**Q.** How did the growth turn out when C=C(C)[C@@H]1CC[C@]2(C(=O)N=C=S)CC[C@]3(C)[C@H](CC[C@@H]4[C@@]5(C)CCC(=O)C(C)(C)[C@@H]5CC[C@]43C)[C@@H]12 was run?
**A.** 48.8%

**Q.** CC1(C)[C@@H](O)CC[C@]2(C)[C@H]3CC[C@@H]4[C@H]5[C@H](c6cn(-c7ccccc7)nn6)CC[C@]5(CO)CC[C@@]4(C)[C@]3(C)CC[C@@H]12 was tested. Which growth did it give?
**A.** 80.9%

**Q.** How did the growth turn out when COc1cc(/C=C/C(=O)c2ccc(NC(=O)CSc3nnc(-c4cc(OC)c(OC)c(OC)c4)n3-c3ccccc3)cc2)cc(OC)c1OC was run?
**A.** -64% (active)

**Q.** Which growth does the source give for O=c1c2ccccc2n(CC(O)CN2CCCC2)c2c(Br)cccc12 (stereo not drawn) here?
**A.** 122%

**Q.** How did the growth turn out when COc1cc(-c2cn(-c3ccc(Cl)c(Cl)c3)c(=O)[nH]2)cc(OC)c1OC was run?
**A.** 93.1%

**Q.** With COC(=O)c1ccc2c(c1)n(Cc1ccc3ccccc3c1)c[n+]2Cc1ccc2ccccc2c1 as the compound, how does the growth read?
**A.** 61.3%

**Q.** Which growth does the source give for O=C1NN(c2ccccc2)C(c2ccc(Cl)cc2)N2CCC[C@H]12 (stereo partly drawn) here?
**A.** 95.6%

**Q.** For Nc1ccccc1NS(=O)(=O)c1ccc(Cl)cc1, which growth is on record?
**A.** 103%

**Q.** For CCCCCCN1C(=O)CN=C1Nc1ccc2cc3ccc(NC4=NCC(=O)N4CCCCCC)cc3nc2c1, which growth is on record?
**A.** 81.7%

**Q.** Nc1n[nH]c2cccc(C#Cc3cccc(NC(=O)c4cc(N5CCOCC5)cc(C(F)(F)F)c4)c3)c12 was tested. Which growth did it give?
**A.** 43.9%

**Q.** Which growth does the source give for Cc1cnc(SCc2ccc(Cl)cc2Cl)nc1Nc1ccc(Cl)c(Cl)c1 here?
**A.** 101%
